Reference: the supplement of paper PMC8728848
The full list was thinned out, with the strongest signals kept by preference.

What was measured:
Assay in all cases: glycan array binding signal (z-score within array); higher = stronger binding
Settings in all cases: glycan notation: IUPAC condensed, linker removed
[1] = target: Fuc(a1-2)Gal(b1-3)GlcNAc(b1-2)Man(a1-3)[Fuc(a1-2)Gal(b1-3)GlcNAc(b1-2)Man(a1-6)]Man(b1-4)GlcNAc(b1-4)[Fuc(a1-6)]GlcNAc
How it was run: (§1)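 The Consortium for Functional Glycomics database supplied 3228 glycan arrays, of which those lacking an available protein sequence were dropped. The binding signal, a within-array Z-score, was averaged across arrays of the same protein sequence and across linkers. Negative scores can be read as non-binding.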

[2] = target: Fuc(a1-2)Gal(b1-4)GlcNAc(b1-3)Gal(b1-4)GlcNAc(b1-2)Man(a1-3)[Fuc(a1-2)Gal(b1-4)GlcNAc(b1-3)Gal(b1-4)GlcNAc(b1-2)Man(a1-6)]Man(b1-4)GlcNAc(b1-4)GlcNAc
How it was run: as §1

[3] = target: Fuc(a1-2)Gal(b1-4)GlcNAc(b1-3)GalNAc
How it was run: as §1

[4] = target: Fuc(a1-2)Gal(b1-4)[Fuc(a1-3)]GlcNAc(b1-2)[Fuc(a1-2)Gal(b1-4)[Fuc(a1-3)]GlcNAc(b1-4)]Man(a1-3)[Fuc(a1-2)Gal(b1-4)[Fuc(a1-3)]GlcNAc(b1-2)Man(a1-6)]Man(b1-4)GlcNAc(b1-4)GlcNAc
How it was run: as §1

[5] = target: Fuc(a1-2)Gal(b1-4)[Fuc(a1-3)]GlcNAc(b1-3)Gal(b1-4)[Fuc(a1-3)]GlcNAc(b1-3)Gal(b1-4)[Fuc(a1-3)]GlcNAc
How it was run: as §1

[6] = target: Fuc(a1-2)Gal6S(b1-4)Glc6S
How it was run: as §1

[7] = target: Fuc(a1-2)[Gal(a1-3)]Gal(b1-4)GlcNAc(b1-2)Man(a1-3)[Fuc(a1-2)[Gal(a1-3)]Gal(b1-4)GlcNAc(b1-2)Man(a1-6)]Man(b1-4)GlcNAc(b1-4)[Fuc(a1-6)]GlcNAc
How it was run: as §1

[8] = target: Gal(a1-3)Gal(b1-4)GlcNAc(b1-2)Man
How it was run: as §1

[9] = target: Gal(b1-3)GalNAc(a1-3)[Fuc(a1-2)]Gal(b1-4)GlcNAc
How it was run: as §1

Gal(b1-3)GalNAc(b1-3)Gal = target: Gal(b1-3)GalNAc(b1-3)Gal
How it was run: as §1

Gal(b1-3)GlcNAc = target: Gal(b1-3)GlcNAc
How it was run: as §1

[10] = target: Gal(b1-3)GlcNAc(b1-2)Man(a1-3)[GlcNAc(b1-4)][Gal(b1-3)GlcNAc(b1-2)Man(a1-6)]Man(b1-4)GlcNAc(b1-4)GlcNAc
How it was run: as §1

[11] = target: Gal(b1-3)[GlcNAc(b1-6)]GalNAc
How it was run: as §1

[12] = target: Gal(b1-4)GlcNAc(b1-2)Man(a1-3)[Gal(b1-4)GlcNAc(b1-2)Man(a1-6)][GlcNAc(b1-4)]Man(b1-4)GlcNAc(b1-4)[Fuc(a1-6)]GlcNAc
How it was run: as §1

[13] = target: Gal(b1-4)GlcNAc(b1-2)Man(a1-3)[Man(a1-6)]Man(b1-4)GlcNAc(b1-4)GlcNAc
How it was run: as §1

[14] = target: Gal(b1-4)GlcNAc(b1-3)Gal(b1-4)GlcNAc(b1-2)Man(a1-3)[Gal(b1-4)GlcNAc(b1-3)Gal(b1-4)GlcNAc(b1-2)Man(a1-6)]Man(b1-4)GlcNAc(b1-4)GlcNAc
How it was run: as §1

Gal(b1-6)Gal = target: Gal(b1-6)Gal
How it was run: as §1

[15] = target: Gal3S(b1-3)[Fuc(a1-4)]GlcNAc
How it was run: as §1

[16] = target: Gal3S(b1-4)[Fuc(a1-3)]GlcNAc
How it was run: as §1

Gal6S(b1-3)GlcNAc = target: Gal6S(b1-3)GlcNAc
How it was run: as §1

GalNAc4S6S(b1-4)GlcNAc = target: GalNAc4S6S(b1-4)GlcNAc
How it was run: as §1

GlcA(b1-6)Gal = target: GlcA(b1-6)Gal
How it was run: as §1

[17] = target: GlcNAc(a1-4)Gal(b1-4)GlcNAc
How it was run: as §1

[18] = target: GlcNAc(b1-2)Man(a1-3)[GlcNAc(b1-4)][GlcNAc(b1-2)Man(a1-6)]Man(b1-4)GlcNAc(b1-4)GlcNAc
How it was run: as §1

[19] = target: GlcNAc(b1-2)[GlcNAc(b1-4)]Man(a1-3)[GlcNAc(b1-2)Man(a1-6)]Man(b1-4)GlcNAc(b1-4)GlcNAc
How it was run: as §1

[20] = target: GlcNAc(b1-2)[GlcNAc(b1-4)]Man(a1-3)[GlcNAc(b1-4)][GlcNAc(b1-2)[GlcNAc(b1-6)]Man(a1-6)]Man(b1-4)GlcNAc(b1-4)GlcNAc
How it was run: as §1

GlcNAc(b1-3)Fuc = target: GlcNAc(b1-3)Fuc
How it was run: as §1

[21] = target: GlcNAc(b1-3)Gal(b1-3)GalNAc
How it was run: as §1

[22] = target: GlcNAc(b1-3)Gal(b1-4)GlcNAc(b1-3)Gal(b1-4)GlcNAc(b1-2)Man(a1-3)[GlcNAc(b1-3)Gal(b1-4)GlcNAc(b1-3)Gal(b1-4)GlcNAc(b1-2)Man(a1-6)]Man(b1-4)GlcNAc(b1-4)GlcNAc
How it was run: as §1

[23] = target: GlcNAc(b1-3)Gal(b1-4)GlcNAc(b1-3)Gal(b1-4)GlcNAc(b1-2)[GlcNAc(b1-3)Gal(b1-4)GlcNAc(b1-3)Gal(b1-4)GlcNAc(b1-6)]Man(a1-6)[GlcNAc(b1-3)Gal(b1-4)GlcNAc(b1-3)Gal(b1-4)GlcNAc(b1-2)Man(a1-3)]Man(b1-4)GlcNAc(b1-4)[Fuc(a1-6)]GlcNAc
How it was run: as §1

[24] = target: GlcNAc(b1-4)GlcNAc(b1-4)GlcNAc(b1-4)GlcNAc(b1-4)GlcNAc
How it was run: as §1

[25] = target: GlcNAc(b1-6)Gal(b1-4)GlcNAc
How it was run: as §1

[26] = target: Man(a1-2)Man(a1-3)[Man(a1-6)]Man(a1-6)[Man(a1-2)Man(a1-3)]Man(b1-4)GlcNAc(b1-4)GlcNAc
How it was run: as §1

[27] = target: Neu5Ac(a2-3)Gal(b1-3)GalNAc(b1-4)[Neu5Ac(a2-8)Neu5Ac(a2-3)]Gal(b1-4)Glc
How it was run: as §1

[28] = target: Neu5Ac(a2-3)Gal(b1-3)GlcNAc(b1-2)Man(a1-3)[Neu5Ac(a2-3)Gal(b1-3)GlcNAc(b1-2)Man(a1-6)]Man(b1-4)GlcNAc(b1-4)GlcNAc
How it was run: as §1

[29] = target: Neu5Ac(a2-3)Gal(b1-4)GlcNAc(b1-2)Man(a1-3)[Neu5Ac(a2-3)Gal(b1-4)GlcNAc(b1-2)Man(a1-6)]Man(b1-4)GlcNAc(b1-4)GlcNAc
How it was run: as §1

[30] = target: Neu5Ac(a2-3)Gal(b1-4)GlcNAc(b1-3)Gal(b1-4)[Fuc(a1-3)]GlcNAc
How it was run: as §1

[31] = target: Neu5Ac(a2-3)Gal(b1-4)[Fuc(a1-3)]GlcNAc
How it was run: as §1

[32] = target: Neu5Ac(a2-3)Gal(b1-4)[Fuc(a1-3)]GlcNAc(b1-3)Gal
How it was run: as §1

[33] = target: Neu5Ac(a2-6)Gal(b1-4)GlcNAc(b1-2)Man(a1-3)[Neu5Ac(a2-6)Gal(b1-4)GlcNAc(b1-2)Man(a1-6)]Man(b1-4)GlcNAc(b1-4)[Fuc(a1-6)]GlcNAc
How it was run: as §1

[34] = target: Neu5Ac(a2-6)Gal(b1-4)GlcNAc(b1-2)[Neu5Ac(a2-6)Gal(b1-4)GlcNAc(b1-4)]Man(a1-3)[GlcNAc(b1-4)][Neu5Ac(a2-6)Gal(b1-4)GlcNAc(b1-4)Man(a1-6)]Man(b1-4)GlcNAc(b1-4)GlcNAc
How it was run: as §1

[35] = target: Neu5Ac(a2-6)GlcNAc(b1-4)GlcNAc
How it was run: as §1

[36] = target: Neu5Ac(a2-8)Neu5Ac(a2-3)[GalNAc(b1-4)]Gal(b1-4)Glc
How it was run: as §1

[37] = target: Neu5Ac(a2-8)Neu5Gc(a2-3)Gal(b1-4)GlcNAc
How it was run: as §1

[38] = target: Neu5Ac9Ac(a2-6)Gal(b1-4)GlcNAc
How it was run: as §1

[39] = target: Neu5Gc(a2-3)Gal(b1-4)GlcNAc
How it was run: as §1

[40] = target: Neu5Gc(b2-6)Gal(b1-4)GlcNAc
How it was run: as §1

B1: SAOUHSC 02783 (Staphylococcus aureus), Q5HD69 (protein)
chain: MIHSKKLTLGICLVLLIILIVGYVIMTKTNGRNAQIKDTFNQTLKLYPTKNLDDFYDKEGFRDQEFKKGDKGTWIVNSEMVIEPKGKDMETRGMVLYINRNTRTTKGYYFISEMTDDSNGRPKDDEKRYPVKMEHNKIIPTKPLPNDKLKKEIENFKFFVQYGNFKDINDYKDGDISYNPNVPSYSAKYQLNNDDYNVQQLRKRYDIPTKQAPKLLLKGDGDLKGSSVGSRSLEFTFVENKEENIYFTDSVQYTPSEDTRYESN
- glycan array binding signal (z-score) [1]: 2.61
- glycan array binding signal (z-score) [2]: -0.248
- glycan array binding signal (z-score) [3]: 0.108
- glycan array binding signal (z-score) [4]: 4.52
- glycan array binding signal (z-score) [5]: -0.71
- glycan array binding signal (z-score) [6]: 0.515
- glycan array binding signal (z-score) [7]: -1.39
- glycan array binding signal (z-score) [8]: -0.596
- glycan array binding signal (z-score) [9]: -1.73
- glycan array binding signal (z-score) (Gal(b1-3)GalNAc(b1-3)Gal): -0.932
- glycan array binding signal (z-score) (Gal(b1-3)GlcNAc): 0.236
- glycan array binding signal (z-score) [10]: 3.09
- glycan array binding signal (z-score) [11]: -0.308
- glycan array binding signal (z-score) [12]: -0.077
- glycan array binding signal (z-score) [13]: 5.18
- glycan array binding signal (z-score) [14]: 2.58
- glycan array binding signal (z-score) (Gal(b1-6)Gal): 0.805
- glycan array binding signal (z-score) [15]: -0.32
- glycan array binding signal (z-score) [16]: -0.324
- glycan array binding signal (z-score) (Gal6S(b1-3)GlcNAc): -0.599
- glycan array binding signal (z-score) (GalNAc4S6S(b1-4)GlcNAc): -0.245
- glycan array binding signal (z-score) (GlcA(b1-6)Gal): 2.83
- glycan array binding signal (z-score) [17]: -0.454
- glycan array binding signal (z-score) [18]: -0.821
- glycan array binding signal (z-score) [19]: 1.11
- glycan array binding signal (z-score) [20]: -0.289
- glycan array binding signal (z-score) (GlcNAc(b1-3)Fuc): -0.235
- glycan array binding signal (z-score) [21]: -0.447
- glycan array binding signal (z-score) [22]: 2.6
- glycan array binding signal (z-score) [23]: 2.84
- glycan array binding signal (z-score) [24]: -0.476
- glycan array binding signal (z-score) [25]: 0.133
- glycan array binding signal (z-score) [26]: 0.494
- glycan array binding signal (z-score) [27]: -0.869
- glycan array binding signal (z-score) [28]: 6.23
- glycan array binding signal (z-score) [29]: 0.306
- glycan array binding signal (z-score) [30]: -0.998
- glycan array binding signal (z-score) [31]: -1.44
- glycan array binding signal (z-score) [32]: -0.162
- glycan array binding signal (z-score) [33]: 2.81
- glycan array binding signal (z-score) [34]: 0.093
- glycan array binding signal (z-score) [35]: 1.36
- glycan array binding signal (z-score) [36]: -0.759
- glycan array binding signal (z-score) [37]: -1.02
- glycan array binding signal (z-score) [38]: 1.65
- glycan array binding signal (z-score) [39]: 3.09
- glycan array binding signal (z-score) [40]: -0.76
